Assay results as given in PubChem BioAssay (Tox21).
Records with an inconclusive call do not appear. The source made the active and inactive calls. Unless noted, the call rests on the fitted dose curve; in most records, active means well fitted curve in the direction sought with a large enough effect in the repeat runs; inconclusive means weak or mixed curves; inactive means no such curve, though single readings can be large; an effect the other way counts as inactive or inconclusive.

Key:
[1] = qHTS assay to identify small molecule HDAC inhibitors (AID 1259364); further: potency means the concentration at half of the fitted maximal effect;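 further: wild-type HCT-116 cells with endogenous class I/II HDAC activity; nearly all actives have a fitted effect of over 45% in size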; on activity change, negative = inhibition: top concentration of the series differs between compounds; on the % scale 0 is the no-effect control and ±100 the full control effect
Method in brief: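 Screening used wild-type human colon HCT-116 cells incubated overnight, dosed with compounds for 2 hours, and assayed with a homogeneous luminogenic HDAC I/II reagent for 30 minutes at room temperature.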

[2] = qHTS assay to identify small molecule agonists of the sonic hedgehog signaling (Shh) pathway - cell viability counter screen (AID 1259366); further: on the % scale 0 is the no-effect control and ±100 the full control effect; nearly all actives have a fitted effect of over 50% in size
Method in brief: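 Cytotoxicity counter screen: CellTiter-Fluor reagent added after 23 h compound exposure, then 1 h at 37C and fluorescence read. Cells were 3T3 Gli1-Luc, seeded 2,000 per well and dosed 4 h post-plating.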

[3] = qHTS assay to identify small molecule antagonists of the sonic hedgehog signaling (Shh) pathway - cell viability counter screen (AID 1259367); further: on the % scale 0 is the no-effect control and ±100 the full control effect; nearly all actives have a fitted effect of over 55% in size
Method in brief: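 Fluorescence read-out (CellTiter-Fluor, 1 hr at 37C) taken after 23 hr compound treatment of 3T3 Gli1-Luc cells stimulated with conditioned medium. Cells were seeded at 2,000 per well and pre-incubated 4 hr.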

[4] = qHTS assay to identify small molecule agonists of the sonic hedgehog signaling (Shh) pathway (AID 1259368; calls by dose curve;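 further: NIH/3T3-derived 3T3Gli1-Luc cells carrying a stable Gli1-driven firefly luciferase reporter; series mostly up to about 92 µM; on the % scale 0 is the no-effect control and ±100 the full control effect; nearly all actives have a fitted effect of over 15% in size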)
Method in brief: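 Hedgehog pathway agonism scored by increased firefly luciferase luminescence in 3T3Gli1-Luc cells treated 24 hr at 37 C; detection used a 30 min room-temperature reagent incubation.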

[5] = qHTS assay to identify small molecule antagonists of the sonic hedgehog signaling (Shh) pathway (AID 1259369; calls by dose curve; further: on the % scale 0 is the no-effect control and ±100 the full control effect; nearly all actives have a fitted effect of over 45% in size)
Method in brief: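 NIH/3T3 stable Gli1-Luc clone, 2,000 cells/well, 4hr settle; cpd + conditioned medium 24hr; Luc reagent 30min RT; luminescence.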

[6] = qHTS assay to identify small molecule agonists of the androgen receptor (AR) signaling pathway in the presence of an antagonist - cell viability counter screen (AID 1259379); further: nearly all actives have a fitted effect of over 25% in size; further: potency means the concentration at half of the fitted maximal effect
Method in brief: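 MDA-kb2 viability measured by CellTiter-Fluor fluorescence in the same wells as the luciferase signal; nilutamide 3.0uM final; 15-point compound titration; 16 hr at 37C.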

[7] = qHTS assay to identify small molecule agonists of the estrogen receptor beta (ER-beta) signaling pathway - cell viability counter screen (AID 1259380); further: on the % scale 0 is the no-effect control and ±100 the full control effect; nearly all actives have a fitted effect of over 30% in size
Method in brief: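 Measured: luminescence from CellTiter-Glo after 30 min at room temperature, added to wells already read for the LiveBLAzer FRET reporter (2 hr substrate); ER-beta-UAS-bla HEK293T cells had 16 hr compound treatment at 37C, 5% CO2.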

[8] = qHTS assay to identify small molecule antagonists of the estrogen receptor beta (ER-beta) signaling pathway - cell viability counter screen (AID 1259382); further: series mostly up to about 92 µM; on the % scale 0 is the no-effect control and ±100 the full control effect; nearly all actives have a fitted effect of over 55% in size
Method in brief: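 Readout: luminescence, CellTiter-Glo, same wells as bla assay. System: ER-beta-UAS-bla GripTite HEK293T, 2% charcoal-stripped FBS. Exposure: compounds plus 1nM 17-beta-estradiol, 16 hr, 37C.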

[9] = qHTS assay to identify small molecule agonists or antagonists of the thyroid stimulating hormone receptor (TSHR) signaling pathway - wild type cell line counter screen (AID 1259384; calls by dose curve; further: on the % scale 0 is the no-effect control and ±100 the full control effect)
Method in brief: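 Wild-type Hek293 cells, 800/well, 18 h at 37C, then compound with Ro20-1724 for 30 min RT. cAMP by HTRF (cAMP-d2/anti-cAMP cryptate), 1 h RT, fluorescence read. 15 concentrations, triplicates.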

[10] = biological target: Thyrotropin receptor (Homo sapiens) (UniProt P16473); experiment: qHTS assay to identify small molecule antagonists of the thyroid stimulating hormone receptor (TSHR) signaling pathway (AID 1259385; calls by dose curve; further: on the % scale 0 is the no-effect control and ±100 the full control effect; nearly all actives have a fitted effect of over 20% in size)
Thyrotropin receptor (Homo sapiens), sequence (P16473 whole entry, looked up): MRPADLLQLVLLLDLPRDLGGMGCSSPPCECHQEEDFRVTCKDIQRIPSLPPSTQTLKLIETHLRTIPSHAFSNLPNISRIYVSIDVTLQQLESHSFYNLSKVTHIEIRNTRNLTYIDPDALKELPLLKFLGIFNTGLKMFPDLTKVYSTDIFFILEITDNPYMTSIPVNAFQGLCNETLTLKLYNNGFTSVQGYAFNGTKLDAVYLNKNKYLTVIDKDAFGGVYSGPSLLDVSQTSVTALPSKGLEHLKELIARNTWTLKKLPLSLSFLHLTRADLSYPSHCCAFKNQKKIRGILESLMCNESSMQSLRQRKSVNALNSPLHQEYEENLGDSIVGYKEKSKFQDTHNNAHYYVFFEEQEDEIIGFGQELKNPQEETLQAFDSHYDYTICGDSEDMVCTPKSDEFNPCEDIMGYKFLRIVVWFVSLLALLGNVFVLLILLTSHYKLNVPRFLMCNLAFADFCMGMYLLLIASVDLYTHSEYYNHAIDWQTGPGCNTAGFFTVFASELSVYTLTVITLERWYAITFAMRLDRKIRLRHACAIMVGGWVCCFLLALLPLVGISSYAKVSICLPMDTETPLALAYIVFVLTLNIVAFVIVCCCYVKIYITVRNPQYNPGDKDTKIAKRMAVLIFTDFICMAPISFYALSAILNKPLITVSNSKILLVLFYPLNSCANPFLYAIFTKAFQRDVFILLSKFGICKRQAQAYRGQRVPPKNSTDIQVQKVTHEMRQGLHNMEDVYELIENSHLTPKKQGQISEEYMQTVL
Method in brief: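 TSHR-HEK293 cells (800/well) plated 18 h, then compounds with Ro20-1724 and TSH at 1.5 ng/mL final, 30 min at room temperature. cAMP quantified by HTRF (cAMP-d2/anti-cAMP-cryptate, 1 h); 15 concentrations in triplicate.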

[11] = biological target: Estrogen receptor (Homo sapiens) (UniProt P03372); experiment: qHTS assay to identify small molecule antagonists of the estrogen receptor alpha (ER-alpha) signaling pathway using the BG1 cell line in the presence of 0.1 nM 17-beta-estradiol (AID 1259244); further: on the % scale 0 is the no-effect control and ±100 the full control effect; nearly all actives have a fitted effect of over 50% in size
Estrogen receptor (Homo sapiens), sequence (P03372 whole entry, looked up): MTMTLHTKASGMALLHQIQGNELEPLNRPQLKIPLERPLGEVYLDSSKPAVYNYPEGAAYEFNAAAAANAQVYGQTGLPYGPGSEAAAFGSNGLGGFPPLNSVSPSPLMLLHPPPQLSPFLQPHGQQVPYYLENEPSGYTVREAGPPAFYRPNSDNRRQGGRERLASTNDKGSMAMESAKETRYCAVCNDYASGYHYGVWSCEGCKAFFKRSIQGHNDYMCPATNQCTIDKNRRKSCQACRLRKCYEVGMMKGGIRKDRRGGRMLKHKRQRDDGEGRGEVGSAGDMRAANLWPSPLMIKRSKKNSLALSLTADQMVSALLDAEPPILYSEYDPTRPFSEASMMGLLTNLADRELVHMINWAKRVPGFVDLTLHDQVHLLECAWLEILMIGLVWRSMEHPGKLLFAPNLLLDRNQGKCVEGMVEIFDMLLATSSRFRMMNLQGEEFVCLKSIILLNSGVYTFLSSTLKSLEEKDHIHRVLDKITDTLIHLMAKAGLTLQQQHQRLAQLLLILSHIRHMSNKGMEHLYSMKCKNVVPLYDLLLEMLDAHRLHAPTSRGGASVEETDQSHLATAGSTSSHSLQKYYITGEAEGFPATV
Method in brief: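 Compounds were tested against 0.1 nM (final) 17beta-estradiol in VM7Luc4E2 cells, which express full-length ER-alpha and an ERE-luciferase reporter; luminescence was recorded following 22 h exposure.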

[12] = qHTS assay to identify small molecule HDAC inhibitors - cell viability counter screen (AID 1259365); further: series mostly up to about 92 µM; on the % scale 0 is the no-effect control and ±100 the full control effect; nearly all actives have a fitted effect of over 50% in size
Method in brief: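 CellTiter-Glo luminescence (30 min, room temperature) reported viability after a 2 h compound exposure at 37 C. Cells: wild-type HCT-116, 1,500 per well, seeded the night before.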

[13] = biological target: Estrogen receptor (Homo sapiens) (UniProt P03372); experiment: qHTS assay to identify small molecule agonists of the estrogen receptor alpha (ER-alpha) signaling pathway in the presence of an antagonist (AID 1259383; calls by dose curve; further: top concentration of the series differs between compounds; on the % scale 0 is the no-effect control and ±100 the full control effect; nearly all actives have a fitted effect of over 15% in size)
Method in brief: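 Quantitative HTS confirmation: compounds titrated at 15 concentrations onto estrogen-deprived VM7Luc4E2 cells carrying a four-ERE luciferase construct, with ICI-182,780 present at 10.0nM final. Signal is luminescence after 22hr exposure.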

[14] = qHTS assay to identify small molecule phospholipidosis (PLD) inducers (AID 1259344; active means well fitted curve in the direction sought with a large enough effect; an effect the other way counts as inactive or inconclusive; further: on the % scale 0 is the no-effect control and ±100 the full control effect)
Method in brief: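 Read-out is LipidTOX Red fluorescence (ex 595/em 615) imaged in HepG2 cells after 24 h compound exposure at 37 C, with Hoechst nuclear counterstain (ex 352/em 461) allowing per-cell normalisation.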

[15] = biological target: Estrogen receptor beta (Homo sapiens) (UniProt Q92731); experiment: qHTS assay to identify small molecule agonists of the estrogen receptor beta (ER-beta) signaling pathway (AID 1259377; active means well fitted activation curve with a large enough effect in the signal ratio in the repeat runs, not every such curve was filed as active; the % refers to the signal ratio; further: on the % scale 0 is the no-effect control and ±100 the full control effect)
Estrogen receptor beta (Homo sapiens), sequence (Q92731 whole entry, looked up): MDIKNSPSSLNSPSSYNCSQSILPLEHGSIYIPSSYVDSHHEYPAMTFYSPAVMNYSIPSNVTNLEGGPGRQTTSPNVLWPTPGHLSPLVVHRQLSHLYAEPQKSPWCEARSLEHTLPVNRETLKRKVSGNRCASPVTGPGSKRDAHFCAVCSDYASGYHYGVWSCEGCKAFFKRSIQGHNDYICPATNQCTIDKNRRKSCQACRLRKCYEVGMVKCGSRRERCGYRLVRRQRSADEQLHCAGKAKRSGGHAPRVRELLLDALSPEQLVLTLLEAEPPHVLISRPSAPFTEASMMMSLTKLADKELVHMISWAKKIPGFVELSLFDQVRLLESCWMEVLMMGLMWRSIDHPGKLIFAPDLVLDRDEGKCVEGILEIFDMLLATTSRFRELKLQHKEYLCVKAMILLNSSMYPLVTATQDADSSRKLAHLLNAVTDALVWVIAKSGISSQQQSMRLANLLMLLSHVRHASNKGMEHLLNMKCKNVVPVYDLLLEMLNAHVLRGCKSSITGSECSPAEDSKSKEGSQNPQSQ
Method in brief: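 Ratiometric beta-lactamase FRET read-out came after 2 h substrate loading at room temperature. It followed 16 h compound treatment at 37C of GripTite HEK293T cells carrying a UAS-bla reporter, plated in 2% charcoal-stripped FBS medium.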

[16] = biological target: Estrogen receptor beta (Homo sapiens) (UniProt Q92731); experiment: qHTS assay to identify small molecule antagonists of the estrogen receptor beta (ER-beta) signaling pathway (AID 1259378; active means well fitted inhibition curve with a large enough effect in the signal ratio in the repeat runs, not every such curve was filed as active; the % refers to the signal ratio; further: potency means the concentration at half of the fitted maximal effect)
Method in brief: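 ER-beta-UAS-bla HEK293T cells in 2% charcoal-stripped FBS medium treated with compound plus 1nM final 17-beta-estradiol for 16 hr at 37C. Beta-lactamase reporter read by FRET substrate fluorescence after 2 hours at room temperature.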

[17] = qHTS assay to identify small molecule antagonists of the androgen receptor (AR) signaling pathway using the MDA cell line in the presence of 0.5 nM R1881 - cell viability counter screen (AID 1259242); further: on the % scale 0 is the no-effect control and ±100 the full control effect; nearly all actives have a fitted effect of over 45% in size
Method in brief: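 Concentration-response screen of compounds for toxicity in MDA-kb2 reporter cells: 16 hr at 37C with 0.5 nM R1881, endpoint live-cell protease fluorescence measured in the reporter wells.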

[18] = biological target: Androgen receptor (Homo sapiens) (UniProt P10275); experiment: qHTS assay to identify small molecule antagonists of the androgen receptor (AR) signaling pathway using the MDA cell line in the presence of 0.5 nM R1881 (AID 1259243); further: potency means the concentration at half of the fitted maximal effect; nearly all actives have a fitted effect of over 50% in size
Androgen receptor (Homo sapiens), sequence (P10275 whole entry, looked up): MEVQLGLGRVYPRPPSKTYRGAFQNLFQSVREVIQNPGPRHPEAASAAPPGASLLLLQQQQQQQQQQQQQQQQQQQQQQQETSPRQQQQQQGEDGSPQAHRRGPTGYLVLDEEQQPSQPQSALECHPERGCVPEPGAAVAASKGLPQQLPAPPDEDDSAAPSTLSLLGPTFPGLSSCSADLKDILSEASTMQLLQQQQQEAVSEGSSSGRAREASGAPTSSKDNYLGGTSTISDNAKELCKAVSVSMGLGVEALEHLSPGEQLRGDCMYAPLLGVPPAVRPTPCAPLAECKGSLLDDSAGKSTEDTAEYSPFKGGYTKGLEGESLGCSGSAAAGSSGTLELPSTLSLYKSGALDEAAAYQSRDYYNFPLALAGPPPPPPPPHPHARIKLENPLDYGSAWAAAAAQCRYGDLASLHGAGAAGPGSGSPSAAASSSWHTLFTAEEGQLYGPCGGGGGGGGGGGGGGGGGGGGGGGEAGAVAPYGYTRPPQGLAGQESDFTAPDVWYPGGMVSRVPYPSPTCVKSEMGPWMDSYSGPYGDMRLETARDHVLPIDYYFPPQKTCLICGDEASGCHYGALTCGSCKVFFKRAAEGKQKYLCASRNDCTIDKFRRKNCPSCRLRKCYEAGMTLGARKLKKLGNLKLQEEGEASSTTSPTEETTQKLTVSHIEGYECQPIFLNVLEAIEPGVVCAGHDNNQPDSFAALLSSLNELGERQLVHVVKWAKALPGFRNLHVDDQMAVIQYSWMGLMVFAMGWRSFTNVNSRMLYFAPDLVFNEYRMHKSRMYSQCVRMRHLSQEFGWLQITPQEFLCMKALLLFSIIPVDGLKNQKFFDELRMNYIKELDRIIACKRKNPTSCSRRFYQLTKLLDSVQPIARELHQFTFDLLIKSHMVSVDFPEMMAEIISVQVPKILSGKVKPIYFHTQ
Method in brief: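 With R1881 held at 0.5 nM (final), compound effects on MMTV-luciferase expression in MDA-kb2 cells were scored by luminescence after a 16 hr, 37C incubation.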

[19] = biological target: Androgen receptor (Homo sapiens) (UniProt P10275); experiment: qHTS assay to identify small molecule agonists of the androgen receptor (AR) signaling pathway in the presence of an antagonist (AID 1259381; calls by dose curve; further: on the % scale 0 is the no-effect control and ±100 the full control effect; nearly all actives have a fitted effect of over 15% in size)
Method in brief: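 Luminescent ONE-Glo read, 30min at room temperature, follows 16hr compound exposure (15 concentrations) of MDA-kb2 cells at 37C, 0% CO2, with nilutamide added at 3.0uM final.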

CC(CN(CCN(CC(C)OCCO)CC(C)OCCO)CC(C)OCCO)OCCO (centres undefined)
active: Potency [6] 33.1 µM
inactive: Potency [1] | Potency [2] | Potency [3] | Potency [4] | Potency [5] | Potency [7] | Potency [8] | Potency [9] | Potency [10]

CCCCCCCCCCCCCCCC(=O)OCC
inactive: Potency [11] | Potency [1] | Potency [12] | Potency [2] | Potency [3] | Potency [4] | Potency [5] | Potency [6] | Potency [7] | Potency [13] | Potency [9] | Potency [10]

COc1ccc(-c2cc(=S)ss2)cc1
active: Potency [1] 11.9 µM | Potency [16] 13.3 µM
inactive: Potency [11] | Potency [14] | Potency [12] | Potency [2] | Potency [3] | Potency [4] | Potency [5] | Potency [15] | Potency [7] | Potency [8] | Potency [9]

Nc1nc2ccc(OC(F)(F)F)cc2s1
inactive: Potency [17] | Potency [11] | Potency [14] | Potency [12] | Potency [2] | Potency [3] | Potency [4] | Potency [5] | Potency [15] | Potency [16] | Potency [6] | Potency [7] | Potency [9] | Potency [10]

C=C(C)C(=O)OCCC(F)(F)C(F)(F)C(F)(F)C(F)(F)C(F)(F)C(F)(F)F
inactive: Potency [11] | Potency [1] | Potency [2] | Potency [3] | Potency [4] | Potency [5] | Potency [15] | Potency [16] | Potency [7] | Potency [8] | Potency [13] | Potency [9] | Potency [10]

CC1=CC[C@@H]2C[C@H]1C2(C)C
inactive: viability change, negative = cytotoxic [17] 1.84% [at 19 µM] | activity change, negative = inhibition [11] 11.8% [at 19 µM] | activity change, negative = inhibition [1] 0.0628% [at 19 µM] | viability change, negative = cytotoxic [2] -0.75% [at 19 µM] | viability change, negative = cytotoxic [3] -2.9% [at 19 µM] | activation [15] -1.23% [at 19 µM] | activity, negative = inhibition [16] -3.84% [at 19 µM] | activity change, negative = cytotoxicity [6] 0.221% [at 19 µM] | activity change, negative = cytotoxicity [7] 5.66% [at 19 µM] | activity change, negative = cytotoxicity [8] 4.03% [at 19 µM] | cAMP activity change [9] -1.96% [at 18.9 µM, active compounds read high] | activity change, negative = inhibition [10] 8.95% [at 19 µM]

Cc1ccc(Cl)cc1N
inactive: Potency [17] | Potency [1] | Potency [12] | Potency [2] | Potency [3] | Potency [5] | Potency [15] | Potency [16] | Potency [7] | Potency [8] | Potency [9] | Potency [10]

CC[C@H]1OC(=O)[C@H](C)[C@@H](O[C@H]2C[C@@](C)(OC)[C@@H](O)[C@H](C)O2)[C@H](C)[C@@H](O[C@@H]2O[C@H](C)C[C@H](N(C)C)[C@H]2O)[C@](C)(O)C[C@@H](C)C(=O)[C@H](C)[C@@H](O)[C@]1(C)O
inactive: Potency [17] | Potency [14] | Potency [1] | Potency [12] | Potency [3] | Potency [4] | Potency [5] | Potency [15] | Potency [6] | Potency [7] | Potency [8] | Potency [9] | Potency [10]

CS(=O)(=O)c1ccc([C@@H](C[C@H]2CCC(=O)C2)C(=O)Nc2cnccn2)cc1Cl
inactive: Potency [17] | Potency [1] | Potency [12] | Potency [2] | Potency [3] | Potency [4] | Potency [5] | Potency [15] | Potency [16] | Potency [6] | Potency [7] | Potency [13] | Potency [9] | Potency [10]

CCNc1nc(N)nc(Cl)n1
inactive: Potency [17] | Potency [1] | Potency [12] | Potency [2] | Potency [3] | Potency [4] | Potency [5] | Potency [15] | Potency [16] | Potency [6] | Potency [7] | Potency [8] | Potency [9] | Potency [10]

Nc1ccc(S(=O)(=O)NCc2ccccc2)cc1
inactive: Potency [17] | Potency [14] | Potency [1] | Potency [12] | Potency [2] | Potency [4] | Potency [5] | Potency [15] | Potency [16] | Potency [6] | Potency [8] | Potency [9] | Potency [10]

CCN(CC)C(=O)/C(C#N)=C/c1cc(O)c(O)c([N+](=O)[O-])c1
active: Potency [18] 23.7 µM | Potency [6] 23.7 µM
inactive: Potency [11] | Potency [14] | Potency [12] | Potency [2] | Potency [4] | Potency [5] | Potency [15] | Potency [7] | Potency [19] | Potency [8] | Potency [13] | Potency [9] | Potency [10]

CCCCCCCCCCCC(=O)OCC(O)CO (centres undefined)
inactive: Potency [11] | Potency [14] | Potency [1] | Potency [12] | Potency [2] | Potency [3] | Potency [4] | Potency [5] | Potency [15] | Potency [6]

CC(C)(C)S
inactive: Potency [17] | Potency [11] | Potency [1] | Potency [2] | Potency [3] | Potency [5] | Potency [6] | Potency [7] | Potency [8] | Potency [13] | Potency [9] | Potency [10]

COc1ccc(N)c([N+](=O)[O-])c1
inactive: Potency [17] | Potency [12] | Potency [2] | Potency [4] | Potency [5] | Potency [15] | Potency [16] | Potency [7] | Potency [8] | Potency [9] | Potency [10]

CCCCCCCCCCCCCOC(=O)CCSCCC(=O)OCCCCCCCCCCCCC
inactive: viability change, negative = cytotoxic [17] 3.47% [at 19 µM] | activity change, negative = inhibition [1] 3.35% [at 19 µM] | activity change, negative = cytotoxicity [12] 6.04% [at 19 µM] | viability change, negative = cytotoxic [2] 2.43% [at 19 µM] | viability change, negative = cytotoxic [3] -3.37% [at 19 µM] | activity change [4] -0.0494% [at 18.9 µM, active compounds read high] | activity change, negative = inhibition [5] 8.97% [at 19 µM] | activation [15] -0.464% [at 19 µM] | activity change, negative = cytotoxicity [6] -0.499% [at 19 µM] | activity change, negative = cytotoxicity [7] 4.18% [at 19 µM] | activity change, negative = cytotoxicity [8] 3.4% [at 19 µM] | cAMP activity change [9] -3.33% [at 18.9 µM, active compounds read high] | activity change, negative = inhibition [10] -0.382% [at 19 µM]

Nc1ccc(N=Nc2ccc(N)cc2)cc1
inactive: Potency [17] | Potency [12] | Potency [4] | Potency [13] | Potency [9] | Potency [10]
active: Potency [1] 12.2 µM

Cc1cc([N+](=O)[O-])ccc1N
inactive: Potency [11] | Potency [1] | Potency [12] | Potency [4] | Potency [5] | Potency [15] | Potency [16] | Potency [7] | Potency [8] | Potency [9] | Potency [10]
